The record followed here is PubChem BioAssay (NCATS).

Inconclusive results are not listed. Active and inactive are the calls of the source. Calls follow the shape of the dose curve; as a rule, active = well fitted curve in the direction sought with a large enough effect; inconclusive = small, poorly fitted or top-dose-only effect, or another doubt; inactive = no such curve, though single readings can be large; an effect the other way counts as inactive or inconclusive.

Experiment [1] addresses Glutathione peroxidase 1 (Homo sapiens) (UniProt P07203). The experiment can be described thus: Primary qHTS Assay for Inhibitors of Recombinant Selenoprotein Glutathione Peroxidase 1 (GPX1) (AID 1845191). Also: nearly all actives have a fitted effect of over 65% in size. In short, it runs like this: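 GPX1 10 nM, GR 100 nM, GSH 1 mM, NADPH 0.5 mM, CHP 0.5 mM (final). 30-min cpd preincubation, RT. Ex340/Em450 read t=0, t=15 min.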
(In general: qHTS replaces the single test concentration by a dilution series.)

Experiment [2] concerns the target Phospholipid hydroperoxide glutathione peroxidase GPX4 (Homo sapiens) (UniProt P36969). As to the kind of experiment: Primary qHTS Assay for Inhibitors of Recombinant Selenoprotein Glutathione Peroxidase 4 (GPX4) (AID 1845192). Also: nearly all actives have a fitted effect of over 65% in size. Put shortly:
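qHTS, GR-coupled: GPX4 200 nM + cpd 30 min RT → GSH 1 mM, NADPH 0.5 mM, GR 100 nM → CHP 0.5 mM start; fluor 340/450 at t0 and t15 min; no-enzyme wells as control.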

In experiment [3] the target is Luciferin 4-monooxygenase (Photinus pyralis) (UniProt P08659). As to the kind of experiment: Primary firefly luciferase (FLuc) qHTS assay for identification of artifact compounds. (AID 1845220). Also: nearly all actives have a fitted effect of over 60% in size. Also: potency is read from the fitted curve at half-maximal effect. Put shortly: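 qHTS, 15 min compound preincubation with substrate (10 uM luciferin, 10 uM ATP) at RT, then 10 nM FLuc; 5 min; luminescence; % inhibition vs no-enzyme/DMSO controls, 4-parameter Hill fit.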

Experiment [4] can be described thus: Primary fluorescence-based thiol-reactive (MSTI) qHTS assay for identification of artifact compounds. (AID 1845221). Also: nearly all actives have a fitted effect of over 65% in size. Also: potency is read from the fitted curve at half-maximal effect. In short, it runs like this:
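Curve-fitted percent inhibition (4-parameter Hill) derived from fluorescence, Ex 525/Em 598 nm, scaled with Acetyl-MSTI and MSTI; 1 h incubation at room temperature.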

Experiment [5] relates to Nanoluciferase (engineered Oplophorus gracilirostris luciferase). As to the kind of experiment: Primary Nanoluciferase (NLuc) qHTS assay for identification of artifact compounds. (AID 1845222). Also: series mostly up to about 54 µM. Put shortly:
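Luminescence read-out of secreted NLuc in S16 cell conditioned medium (1:55); compounds tested with 15 min RT preincubation, then Nano-Glo substrate 1:100, 5 min. % inhibition vs no-enzyme and DMSO controls, 4-parameter Hill fit.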

Experiment [6] is described as follows: Primary redox qHTS assay for identification of artifact compounds. (AID 1845223). In short, it runs like this:
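Redox-cycling detection via DTT (250 uM final) oxidation coupled to Amplex Red (25 uM)/HRP (250 mU/mL) in HBSS. 15 min preincubation plus 30 min after DTT, room temperature. Ex/Em 525/598 nm; 4-parameter Hill fit against DMSO and 10 uM DA3003.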

Glutathione peroxidase 1 (Homo sapiens), sequence (P07203 whole entry, looked up): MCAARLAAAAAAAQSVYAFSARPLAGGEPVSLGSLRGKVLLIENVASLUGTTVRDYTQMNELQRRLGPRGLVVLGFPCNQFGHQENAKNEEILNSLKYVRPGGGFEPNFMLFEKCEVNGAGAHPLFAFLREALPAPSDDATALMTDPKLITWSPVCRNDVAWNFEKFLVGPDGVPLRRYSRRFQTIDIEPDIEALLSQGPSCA
Phospholipid hydroperoxide glutathione peroxidase GPX4 (Homo sapiens), sequence (P36969 whole entry, looked up): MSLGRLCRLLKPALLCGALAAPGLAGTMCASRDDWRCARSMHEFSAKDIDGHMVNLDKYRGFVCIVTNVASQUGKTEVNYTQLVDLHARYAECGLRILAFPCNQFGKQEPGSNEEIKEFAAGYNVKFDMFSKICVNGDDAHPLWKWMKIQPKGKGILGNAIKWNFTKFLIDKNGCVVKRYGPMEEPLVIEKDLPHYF

With `O=C(Nc1ccccc1Cl)c1cnc2ccc(C3CCNCC3)cn12`, the Potency entry in experiment [1], in experiment [2], in experiment [3], in experiment [4], in experiment [5] and in experiment [6] was “inactive” in each case.
As to `CC(=O)OC1C(OC(=O)c2ccccc2)C2C(=C(C)CCC2(C)C)C23CCC(C)(C2)C(=O)CC13` (stereo not given), the Potency entry in experiment [1], in experiment [2], in experiment [3], in experiment [4], in experiment [5] and in experiment [6] was “inactive” throughout.
As to `C=C(C(=O)O[C@H]1C/C(C)=C/CC/C(CO)=C/[C@H]2OC(=O)C(=C)[C@H]12)C(O)CO` (stereo not given in full), the Potency result in experiment [1], in experiment [2], in experiment [3], in experiment [4], in experiment [5] and in experiment [6] was “inactive” in each case.
For the compound `C=C(C(=O)OC)[C@@H]1CC=C2C=CC(=O)[C@H](C)[C@@]2(C)C1`, the Potency entry in experiment [1], in experiment [2], in experiment [3], in experiment [4], in experiment [5] and in experiment [6] was “inactive” each time.
In the case of `C=C1C(=O)O[C@@H]2/C=C(\CO)CC/C=C(\CO)[C@H](OC(C)=O)C(OC(=O)C(C)CC)C12` (stereo not given in full), the Potency entry in experiment [1], in experiment [2], in experiment [3], in experiment [4], in experiment [5] and in experiment [6] was “inactive” in each case.
With `COc1cc(N2CCOCC2)ccc1NC(=O)c1csc(-c2cccnc2)n1`, the Potency result in experiment [1], in experiment [2], in experiment [3], in experiment [5] and in experiment [6] was “inactive” throughout. Besides, the Potency in experiment [4] was 2.38 µM (active).
As to `COc1ccc2c(c1O[C@H]1CCNC1)CCC2`, the Potency result in experiment [1], in experiment [2], in experiment [3], in experiment [4], in experiment [5] and in experiment [6] was “inactive” in each case.
For `O=C(O)c1ccc(S(=O)(=O)N(Cc2ccc(OC(F)(F)F)cc2)c2ncc(C(F)(F)F)cc2Cl)cc1`, the Potency result in experiment [1], in experiment [2], in experiment [3], in experiment [4], in experiment [5] and in experiment [6] was “inactive” in each case.
Turning to `Cc1ccc(F)cc1S(=O)(=O)N[C@@H]1CCN(Cc2ccc(OC(C)C)cc2)C1`, the Potency entry in experiment [1], in experiment [2], in experiment [3], in experiment [4], in experiment [5] and in experiment [6] was “inactive” in each case.
`CCCCc1c(-c2ccc(OC)cc2)[nH]c2nccnc12`: the Potency result in experiment [1], in experiment [2], in experiment [3], in experiment [4], in experiment [5] and in experiment [6] was “inactive” throughout.
With `CNC(=O)COC(=O)N1CCC(CCc2ccc(Cl)cc2)CC1`, the Potency entry in experiment [1], in experiment [2], in experiment [3], in experiment [4], in experiment [5] and in experiment [6] was “inactive” in each case.
For the compound `CCOc1nc(NC(=O)Cc2cc(OC)ccc2OC)cc(N)c1C#N`, the Potency result in experiment [1], in experiment [2], in experiment [3], in experiment [4], in experiment [5] and in experiment [6] was “inactive” throughout.
Consider `C=C1C(=O)OC2/C=C(\CO)CC/C=C(\C=O)C(O)C(OC(=O)C(C)CC)C12` (stereo not given), for which the Potency result in experiment [1], in experiment [2], in experiment [3], in experiment [5] and in experiment [6] was “inactive” each time. For the same compound, the Potency in experiment [4] was 14.7 µM (active).
On to `CN(C)N(C)C(=O)[C@@]1(Cc2ccccc2)CCCN(C(=O)[C@@H](Cc2c[nH]c3ccccc23)NC(=O)C(C)(C)N)C1`, for which the Potency result in experiment [1], in experiment [2], in experiment [3], in experiment [4], in experiment [5] and in experiment [6] was “inactive” in each case.
With `COc1ccc(CNCc2cccc3ccccc23)cc1`, the Potency entry in experiment [1], in experiment [2], in experiment [3], in experiment [4], in experiment [5] and in experiment [6] was “inactive” each time.
With `Cc1cc2sc(NC(=O)Cc3ccccc3)nc2cc1Cl`, the Potency result in experiment [1], in experiment [2], in experiment [3], in experiment [4], in experiment [5] and in experiment [6] was “inactive” throughout.
Take `C=CC1(C)CC(O)C(C(=C)C(=O)OC)C(O)C1C(=C)CO` (stereo not given): the Potency result in experiment [1], in experiment [2], in experiment [3], in experiment [4], in experiment [5] and in experiment [6] was “inactive” in each case.
With `Cc1cccc(-c2[nH]ncc2-c2ccc(F)c(-c3cnn(CCO)c3)c2)n1`, the Potency entry in experiment [1], in experiment [2], in experiment [3], in experiment [4], in experiment [5] and in experiment [6] was “inactive” each time.
Consider `CC(C)(C)c1ccc(-c2nc3c(N4CCN(Cc5ccc6nccnc6c5)CC4)cccc3[nH]2)cc1`, for which the Potency result in experiment [1], in experiment [2], in experiment [5] and in experiment [6] was “inactive” each time. Further, the Potency in experiment [3] was 1.51 µM (active); in experiment [4], 6.7 µM (active).
For the compound `COC(=O)CC(O)CC(O)/C=C/c1c(C)ccc2c1C(OC(C)=O)CC(C)C2` (stereo not given), the Potency result in experiment [1], in experiment [2], in experiment [3], in experiment [4], in experiment [5] and in experiment [6] was “inactive” in each case.
Take `COc1cc(O)cc(OC2OC(CO)C(O)C(O)C2O)c1` (stereo not given): the Potency result in experiment [1], in experiment [2], in experiment [3], in experiment [5] and in experiment [6] was “inactive” each time. For the same compound, in experiment [4], the Potency is 9.47 µM (active).
Take `CC(C)c1noc(C2CCN(c3ncnc(Nc4ccc(S(C)(=O)=O)cc4F)c3[N+](=O)[O-])CC2)n1`: the Potency entry in experiment [1], in experiment [2], in experiment [3], in experiment [4], in experiment [5] and in experiment [6] was “inactive” in each case.
As for `CCc1cnc(N2CCC(c3nc(COc4ccc(-n5cnnn5)cc4)cs3)CC2)nc1`, the Potency entry in experiment [1], in experiment [2], in experiment [3], in experiment [4], in experiment [5] and in experiment [6] was “inactive” each time.
For the compound `CCn1c(=O)c(-c2ccc(Cl)cc2Cl)cc2cnc(Nc3ccc(N4CCNCC4)c(F)c3)nc21`, the Potency entry in experiment [1], in experiment [2], in experiment [3], in experiment [4], in experiment [5] and in experiment [6] was “inactive” in each case.
`CC(C)c1ccc(NC(=O)c2cccs2)c(-c2nc3ccccc3[nH]c2=O)c1`: the Potency entry in experiment [1], in experiment [2], in experiment [3], in experiment [4], in experiment [5] and in experiment [6] was “inactive” throughout.
